Experimental data taken from PubChem BioAssay.
Calls of active or inactive are those of the source. How the calls were made is not given here.

target: Pantothenate synthetase (Mycobacterium tuberculosis (strain ATCC 25618 / H37Rv)) (UniProt P9WIL5); test: Recombinant Mtb pantothenate synthetase (PanC) inhibitors, coupled enzyme, confirmatory (AID 375); conditions: coupled enzyme assay; at 10 µM, active compounds read high;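 further: 0% = full reaction with vehicle and 100% = no enzyme background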
Sequence (P9WIL5 whole entry, looked up): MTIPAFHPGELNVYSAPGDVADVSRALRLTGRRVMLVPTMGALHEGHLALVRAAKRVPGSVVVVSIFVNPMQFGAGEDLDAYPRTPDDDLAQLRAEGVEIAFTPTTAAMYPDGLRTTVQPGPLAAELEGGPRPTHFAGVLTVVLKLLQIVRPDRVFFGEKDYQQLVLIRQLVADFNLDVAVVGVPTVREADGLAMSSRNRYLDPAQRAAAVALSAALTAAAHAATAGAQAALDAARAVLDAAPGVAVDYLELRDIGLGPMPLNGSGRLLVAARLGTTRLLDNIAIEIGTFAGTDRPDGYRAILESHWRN

| Compound | inhibition |
| --- | --- |
| Cc1cc(C)n(-c2ccc(N3CCOCC3)nn2)n1 | 0% (inactive) |
| COC(=O)CSc1nnc(CSc2nc(C)cc(C)n2)n1Cc1ccco1 | 0% (inactive) |
| COc1ccc2cc3cc(C(=O)NCC4CCCO4)oc3nc2c1 (stereo not given) | 3% (inactive) |
| CCC(C)OC(=O)C1=C(C)NC2=C(C(=O)C(C(=O)OC)C(C)C2)C1c1ccc(N(C)C)cc1 (stereo not given) | 0% (inactive) |
| CCOC(=O)Cc1nn2c(=O)cc(C)nc2s1 | 0% (inactive) |
| COCCCNC(=O)CC1Oc2ccccc2NC1=O (stereo not given) | 0% (inactive) |
| CCCn1c(NC(=O)C2COc3ccccc3O2)nc2ccccc21 (stereo not given) | 0% (inactive) |
| O=C(Nc1ccc(Cc2ccc(NC(=O)N3CCOCC3)cc2)cc1)N1CCOCC1 | 2% (inactive) |
| C=CCSC1=C(C#N)C(c2ccccc2)CC(=O)N1 (stereo not given) | 0% (inactive) |
| O=c1[nH]cnc2c1nc(SCc1ccccc1)n2C1OC(CO)C(O)C1O (stereo not given) | 0% (inactive) |
| Cn1c(=O)c2c3c(sc2n2c(SCC(=O)c4ccc(Cl)cc4)nnc12)COC(C)(C)C3 | 0% (inactive) |
| NCc1cccc(-n2cccn2)c1 | 0% (inactive) |
| CC(C)CCNC(=O)C(C)N(Cc1ccc(F)cc1)C(=O)c1ccc(CN2CCCCC2)o1 (stereo not given) | 1% (inactive) |
| O=C(O)C1C2C=CC3(CN(C4CCCC4)C(=O)C13)O2 (stereo not given) | 4% (inactive) |
| CCOC(=O)C(CC)Sc1nc2c(c(=O)[nH]c(=O)n2C)n1C/C=C(/C)Cl (stereo not given) | 8% (inactive) |
| O=S(=O)(NCC1CCCO1)c1ccc2c(c1)OCCO2 (stereo not given) | 0% (inactive) |
| Brc1ccc2[nH]ncc2c1 | 10% (inactive) |
| CSc1ccc(S(=O)(=O)Nc2cccc(F)c2)cc1 | 0% (inactive) |
| CCN1CCN(C(=O)C2CC(c3ccc(F)cc3)=NO2)CC1 (stereo not given) | 0% (inactive) |
| CCN(C1CCCCC1)S(=O)(=O)c1ccc(S(=O)(=O)N2CCN(CCC#N)CC2)cc1 | 0% (inactive) |

| Compound | inhibition |
| --- | --- |
| COc1ccc(Cl)cc1C(=O)NCCc1ccc(S(=O)(=O)NC(=O)NC2CCCCC2)cc1 | 0% (inactive) |
| Clc1c(CSc2nc3ccccc3o2)nc2sccn12 | 1% (inactive) |
| O=C(NC1CCCCCC1)C1c2ccccc2C(=O)N1Cc1cccnc1 (stereo not given) | 3% (inactive) |
| CC(OC1=CC(=O)CCC1)C(=O)c1ccccc1 (stereo not given) | 2% (inactive) |
| CC1CCCCC1NC(=O)C1CCN(C(=O)NC2CCCCC2)CC1 (stereo not given) | 0% (inactive) |
| Cc1ccc(-n2nnnc2SCC(=O)Nc2c(C)n(C)n(-c3ccccc3)c2=O)cc1 | 0% (inactive) |
| O=S(=O)(c1cccc2nsnc12)N1CCN(c2ncccn2)CC1 | 0% (inactive) |
| CCC(=O)N1CCc2cc(OC)c(OC)cc2C1COc1ccc(C(=O)OC)cc1 (stereo not given) | 9% (inactive) |
| CC1CCCc2sc3nc(NCc4ccco4)n4ncnc4c3c21 (stereo not given) | 0% (inactive) |
| O=c1/c(=C/c2ccco2)sc2nc(-c3ccccc3Br)nn12 | 0% (inactive) |
| CCN(CC)CCOC(=O)c1c(C)oc2ccc(O)cc12 | 0% (inactive) |
| S=c1[nH]nc(Cc2ccccc2)n1-c1ccccc1 | 1% (inactive) |
| CCOC(=O)C1CCN(S(=O)(=O)c2cc(Cl)c(C)cc2OC)CC1 | 4% (inactive) |
| COC(=O)c1cn(C(=O)c2ccc(Br)o2)c2ccccc12 | 0% (inactive) |
| C=CCSc1nnc(-c2ccccc2NC(C)=O)c(=O)[nH]1 | 0% (inactive) |
| CCC(=O)Nc1c2c(nn1-c1ccccc1C)CSC2 | 6% (inactive) |
| Cn1c(=O)cc(OCC(=O)N2CCN(c3cccc(C(F)(F)F)c3)CC2)c2ccccc21 | 12% (inactive) |
| N#Cc1nc(-c2cccs2)oc1NCCc1ccccc1 | 0% (inactive) |
| CCOC(=O)C1CSc2[nH]c(=O)sc2C1c1ccccc1 (stereo not given) | 0% (inactive) |
| Cc1cc(C)nc(SC2=CS(=O)(=O)c3ccccc32)n1 | 0% (inactive) |
